Experimental data reported in the supplement of paper PMC10849652.
Of roughly 7,900 targets only a part is listed; those with a hit were picked by preference. About 0.6% of all pairs of compound and target were hits. Unmarked numbers belong to inactive results.

Columns and labels:
Test in all cases: log2 fold change, soluble protein after heating vs DMSO (PISA); higher = thermal stabilisation; K562 cells, 10 uM, 30 min; active = over 0.2 and 3.5 SD of the protein, either way, in both replicates (recomputed)
[1] = compound: COC1=CC=C(C=C1)CN2C=CC3=C2C=C(C=C3)C(=O)NO
Procedure, shortened: (§1)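 K562 cells at 2×10^6 cells/mL were given 10 μM compound for 30 min. Aliquots then went through 3 min of heating across 48°C-58°C, were pooled, and were extracted in PBS with 0.5% NP-40 at 4°C, and the supernatant after 21,000xg for 90 min was quantified by TMTpro 16plex LC-MS/MS with channel sums equalised. Thermal stability relative to control samples, from duplicates, is given as log2 fold change.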

filanesib = compound: CON(C)C(=O)N1N=C(c2cc(F)ccc2F)S[C@@]1(CCCN)c1ccccc1 [filanesib]
Procedure, shortened: as §1

zotarolimus = compound: CO[C@H]1C[C@@H]2CC[C@@H](C)[C@@](O)(O2)C(=O)C(=O)N2CCCC[C@H]2C(=O)O[C@H]([C@H](C)C[C@@H]2CC[C@H](n3cnnn3)[C@H](OC)C2)CC(=O)[C@H](C)/C=C(\C)[C@@H](O)[C@@H](OC)C(=O)[C@H](C)C[C@H](C)/C=C/C=C/C=C/1C [zotarolimus]
Procedure, shortened: as §1

idasanutlin = compound: COc1cc(C(=O)O)ccc1NC(=O)[C@@H]1N[C@@H](CC(C)(C)C)[C@](C#N)(c2ccc(Cl)cc2F)[C@H]1c1cccc(Cl)c1F [idasanutlin]
Procedure, shortened: as §1

alisertib = compound: COc1cc(Nc2ncc3c(n2)-c2ccc(Cl)cc2C(c2c(F)cccc2OC)=NC3)ccc1C(=O)O [alisertib]
Procedure, shortened: as §1

[2] = compound: COc1cc2nc(-c3cc(F)ccc3O)nc(N[C@@H]3CNC[C@H]3C(C)(C)O)c2cc1OC
Procedure, shortened: as §1

gefitinib = compound: COc1cc2ncnc(Nc3ccc(F)c(Cl)c3)c2cc1OCCCN1CCOCC1 [gefitinib]
Procedure, shortened: as §1

[3] = compound: COc1cccc2cc(-c3nc([C@H]4CC[C@H](C(=O)O)CC4)n4ncnc(N)c34)[nH]c12
Procedure, shortened: as §1

lapatinib = compound: CS(=O)(=O)CCNCc1ccc(-c2ccc3ncnc(Nc4ccc(OCc5cccc(F)c5)c(Cl)c4)c3c2)o1 [lapatinib]
Procedure, shortened: as §1

pictilisib = compound: CS(=O)(=O)N1CCN(Cc2cc3nc(-c4cccc5[nH]ncc45)nc(N4CCOCC4)c3s2)CC1 [pictilisib]
Procedure, shortened: as §1

[4] = compound: CS(=O)(=O)c1ccc(-c2cnc(N)c(C(=O)Nc3ccccc3)n2)cc1
Procedure, shortened: as §1

crizotinib = compound: C[C@@H](Oc1cc(-c2cnn(C3CCNCC3)c2)cnc1N)c1c(Cl)ccc(F)c1Cl [crizotinib]
Procedure, shortened: as §1

[5] = compound: C[C@@H]1COCCN1C2=NC(=NC(=C2)C3(CC3)S(=O)(=O)C)C4=C5C=CNC5=CC=C4
Procedure, shortened: as §1

[6] = compound: C[C@H](C1=CC=C(C=C1)C(=O)NC2=C3C=CNC3=NC=C2)N
Procedure, shortened: as §1

duvelisib = compound: C[C@H](Nc1ncnc2nc[nH]c12)c1cc2cccc(Cl)c2c(=O)n1-c1ccccc1 [duvelisib]
Procedure, shortened: as §1

gandotinib = compound: Cc1cc(Nc2cc(CN3CCOCC3)c3nc(C)c(Cc4ccc(Cl)cc4F)n3n2)n[nH]1 [gandotinib]
Procedure, shortened: as §1

tozasertib = compound: Cc1cc(Nc2cc(N3CCN(C)CC3)nc(Sc3ccc(NC(=O)C4CC4)cc3)n2)n[nH]1 [tozasertib]
Procedure, shortened: as §1

[7] = compound: Cc1cc(SCc2sc(-c3ccc(C(F)(F)F)cc3)nc2C)ccc1OCC(=O)O
Procedure, shortened: as §1

doramapimod = compound: Cc1ccc(-n2nc(C(C)(C)C)cc2NC(=O)Nc2ccc(OCCN3CCOCC3)c3ccccc23)cc1 [doramapimod]
Procedure, shortened: as §1

ispinesib = compound: Cc1ccc(C(=O)N(CCCN)[C@@H](c2nc3cc(Cl)ccc3c(=O)n2Cc2ccccc2)C(C)C)cc1 [ispinesib]
Procedure, shortened: as §1

UniProt Q7Z4S6, sequence (Q7Z4S6 whole entry, looked up): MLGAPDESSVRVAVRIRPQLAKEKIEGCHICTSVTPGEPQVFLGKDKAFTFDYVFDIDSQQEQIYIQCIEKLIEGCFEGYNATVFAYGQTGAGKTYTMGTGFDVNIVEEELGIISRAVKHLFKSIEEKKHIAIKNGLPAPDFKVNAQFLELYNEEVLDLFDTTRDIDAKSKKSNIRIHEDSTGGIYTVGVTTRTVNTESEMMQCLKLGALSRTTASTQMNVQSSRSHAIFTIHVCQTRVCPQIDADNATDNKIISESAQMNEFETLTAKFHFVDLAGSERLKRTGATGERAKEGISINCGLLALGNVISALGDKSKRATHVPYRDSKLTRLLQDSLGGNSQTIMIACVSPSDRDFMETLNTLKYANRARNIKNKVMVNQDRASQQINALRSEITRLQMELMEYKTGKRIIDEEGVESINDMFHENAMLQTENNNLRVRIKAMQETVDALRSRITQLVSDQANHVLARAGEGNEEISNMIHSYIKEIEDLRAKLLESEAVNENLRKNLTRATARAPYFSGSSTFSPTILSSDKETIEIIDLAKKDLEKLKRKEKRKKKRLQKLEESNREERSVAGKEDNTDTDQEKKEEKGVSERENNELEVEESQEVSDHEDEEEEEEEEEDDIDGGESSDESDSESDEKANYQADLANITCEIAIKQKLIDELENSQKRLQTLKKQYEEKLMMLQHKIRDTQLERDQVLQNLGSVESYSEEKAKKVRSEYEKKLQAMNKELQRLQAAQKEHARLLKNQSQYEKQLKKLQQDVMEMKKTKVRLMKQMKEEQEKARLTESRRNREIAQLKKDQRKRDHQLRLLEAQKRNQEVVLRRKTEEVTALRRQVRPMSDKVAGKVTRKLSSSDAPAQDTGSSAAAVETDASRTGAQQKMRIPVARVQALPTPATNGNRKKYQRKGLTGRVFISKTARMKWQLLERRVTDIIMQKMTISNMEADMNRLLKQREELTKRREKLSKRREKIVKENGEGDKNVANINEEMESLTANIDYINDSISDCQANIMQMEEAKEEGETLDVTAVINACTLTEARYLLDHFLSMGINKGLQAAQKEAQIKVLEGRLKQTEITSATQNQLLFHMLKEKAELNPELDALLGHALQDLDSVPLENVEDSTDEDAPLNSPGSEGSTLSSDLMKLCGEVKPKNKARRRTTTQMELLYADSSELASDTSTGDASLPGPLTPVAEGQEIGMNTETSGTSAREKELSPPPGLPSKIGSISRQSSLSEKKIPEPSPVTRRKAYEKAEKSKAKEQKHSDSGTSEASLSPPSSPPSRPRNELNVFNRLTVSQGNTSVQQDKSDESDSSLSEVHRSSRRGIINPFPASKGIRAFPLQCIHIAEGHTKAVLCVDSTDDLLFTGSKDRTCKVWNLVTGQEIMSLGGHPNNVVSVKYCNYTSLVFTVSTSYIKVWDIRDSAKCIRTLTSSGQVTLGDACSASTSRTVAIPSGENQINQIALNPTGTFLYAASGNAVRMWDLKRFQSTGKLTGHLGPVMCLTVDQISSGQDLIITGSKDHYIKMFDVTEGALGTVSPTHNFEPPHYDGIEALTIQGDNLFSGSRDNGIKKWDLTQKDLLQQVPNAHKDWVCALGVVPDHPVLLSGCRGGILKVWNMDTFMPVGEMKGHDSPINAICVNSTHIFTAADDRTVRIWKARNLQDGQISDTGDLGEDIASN
UniProt Q07666, sequence (Q07666 whole entry, looked up): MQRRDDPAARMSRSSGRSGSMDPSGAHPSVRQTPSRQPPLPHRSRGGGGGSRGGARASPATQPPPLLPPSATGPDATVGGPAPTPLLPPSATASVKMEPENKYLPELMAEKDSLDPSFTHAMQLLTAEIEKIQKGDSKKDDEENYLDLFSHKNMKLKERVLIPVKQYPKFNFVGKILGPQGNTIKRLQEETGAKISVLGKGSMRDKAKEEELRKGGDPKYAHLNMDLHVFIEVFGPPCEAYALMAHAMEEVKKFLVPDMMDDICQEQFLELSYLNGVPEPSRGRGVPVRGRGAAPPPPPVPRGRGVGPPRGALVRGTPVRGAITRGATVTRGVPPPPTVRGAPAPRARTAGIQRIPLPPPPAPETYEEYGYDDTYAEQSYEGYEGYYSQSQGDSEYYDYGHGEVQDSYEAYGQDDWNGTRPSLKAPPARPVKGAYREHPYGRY
UniProt P13473, sequence (P13473 whole entry, looked up): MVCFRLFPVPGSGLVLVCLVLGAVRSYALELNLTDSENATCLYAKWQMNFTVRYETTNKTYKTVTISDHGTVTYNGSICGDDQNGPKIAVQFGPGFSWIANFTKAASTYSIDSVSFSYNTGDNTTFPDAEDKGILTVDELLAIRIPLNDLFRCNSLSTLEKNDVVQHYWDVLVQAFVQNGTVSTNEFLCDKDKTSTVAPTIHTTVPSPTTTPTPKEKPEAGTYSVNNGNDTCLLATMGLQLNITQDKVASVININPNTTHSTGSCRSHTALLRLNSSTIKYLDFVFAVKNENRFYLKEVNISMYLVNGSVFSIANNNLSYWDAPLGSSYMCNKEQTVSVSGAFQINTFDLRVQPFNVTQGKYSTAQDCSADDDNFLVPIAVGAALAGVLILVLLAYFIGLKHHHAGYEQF
UniProt A8MWY0, sequence (A8MWY0 whole entry, looked up): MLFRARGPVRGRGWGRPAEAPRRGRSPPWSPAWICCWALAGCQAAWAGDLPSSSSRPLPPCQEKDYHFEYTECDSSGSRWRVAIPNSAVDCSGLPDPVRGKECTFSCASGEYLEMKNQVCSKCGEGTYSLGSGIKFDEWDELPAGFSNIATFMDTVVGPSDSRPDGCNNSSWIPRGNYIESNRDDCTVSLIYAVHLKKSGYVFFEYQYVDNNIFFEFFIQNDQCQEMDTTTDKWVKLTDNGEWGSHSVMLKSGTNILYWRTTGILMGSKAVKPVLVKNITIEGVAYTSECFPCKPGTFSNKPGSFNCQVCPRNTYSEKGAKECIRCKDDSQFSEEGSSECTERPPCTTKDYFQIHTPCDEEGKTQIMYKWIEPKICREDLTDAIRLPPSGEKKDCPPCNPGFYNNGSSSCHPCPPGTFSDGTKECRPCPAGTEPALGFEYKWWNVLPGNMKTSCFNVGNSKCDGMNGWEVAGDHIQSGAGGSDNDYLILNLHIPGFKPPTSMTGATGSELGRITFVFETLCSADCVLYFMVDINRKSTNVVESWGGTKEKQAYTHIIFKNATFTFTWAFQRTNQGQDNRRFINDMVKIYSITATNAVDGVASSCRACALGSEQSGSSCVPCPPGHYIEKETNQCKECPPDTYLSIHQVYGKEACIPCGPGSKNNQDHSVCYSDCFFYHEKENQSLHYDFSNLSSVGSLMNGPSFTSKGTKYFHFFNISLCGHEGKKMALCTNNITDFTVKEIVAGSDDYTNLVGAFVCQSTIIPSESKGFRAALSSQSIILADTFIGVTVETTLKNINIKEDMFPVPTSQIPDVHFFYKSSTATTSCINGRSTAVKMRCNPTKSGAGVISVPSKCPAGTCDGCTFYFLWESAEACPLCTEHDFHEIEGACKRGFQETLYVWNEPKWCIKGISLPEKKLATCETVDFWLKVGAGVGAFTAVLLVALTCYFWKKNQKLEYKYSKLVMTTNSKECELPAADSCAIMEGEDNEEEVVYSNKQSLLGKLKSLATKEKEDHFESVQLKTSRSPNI
UniProt Q14653, sequence (Q14653 whole entry, looked up): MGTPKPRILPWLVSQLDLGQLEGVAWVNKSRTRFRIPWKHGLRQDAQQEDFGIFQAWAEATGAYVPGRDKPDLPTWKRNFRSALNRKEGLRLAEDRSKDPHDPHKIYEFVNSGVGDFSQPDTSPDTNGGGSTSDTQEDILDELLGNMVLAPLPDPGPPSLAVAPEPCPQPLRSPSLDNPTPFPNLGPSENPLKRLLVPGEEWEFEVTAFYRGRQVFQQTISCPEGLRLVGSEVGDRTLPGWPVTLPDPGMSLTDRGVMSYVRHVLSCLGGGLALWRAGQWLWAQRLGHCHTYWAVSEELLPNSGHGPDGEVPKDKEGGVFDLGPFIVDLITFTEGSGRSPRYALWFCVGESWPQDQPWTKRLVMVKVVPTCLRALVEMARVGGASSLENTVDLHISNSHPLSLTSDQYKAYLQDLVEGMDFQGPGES
UniProt Q9H6V9, sequence (Q9H6V9 whole entry, looked up): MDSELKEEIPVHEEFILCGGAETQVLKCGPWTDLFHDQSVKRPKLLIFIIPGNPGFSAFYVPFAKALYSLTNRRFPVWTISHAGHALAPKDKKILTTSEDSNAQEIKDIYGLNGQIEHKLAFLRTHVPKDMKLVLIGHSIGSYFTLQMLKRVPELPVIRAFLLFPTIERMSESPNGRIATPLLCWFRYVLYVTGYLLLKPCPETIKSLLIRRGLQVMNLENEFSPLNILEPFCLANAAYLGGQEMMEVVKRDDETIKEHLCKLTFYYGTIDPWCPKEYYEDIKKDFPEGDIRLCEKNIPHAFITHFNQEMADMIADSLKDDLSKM

| Target | log2 fold change [1] | log2 fold change (filanesib) | log2 fold change (zotarolimus) | log2 fold change (idasanutlin) | log2 fold change (alisertib) | log2 fold change [2] | log2 fold change (gefitinib) | log2 fold change [3] | log2 fold change (lapatinib) | log2 fold change (pictilisib) | log2 fold change [4] | log2 fold change (crizotinib) | log2 fold change [5] | log2 fold change [6] | log2 fold change (duvelisib) | log2 fold change (gandotinib) | log2 fold change (tozasertib) | log2 fold change [7] | log2 fold change (doramapimod) | log2 fold change (ispinesib) |
| --- | --- | --- | --- | --- | --- | --- | --- | --- | --- | --- | --- | --- | --- | --- | --- | --- | --- | --- | --- | --- |
| KPNA6 (UniProt O60684) | 0.193 | 0.115 | 0.169 | -0.031 | -0.01 | 0.056 | 0.048 | -0.066 | -0.018 | -0.017 | -0.01 | -0.11 | -0.011 | 0.138 | 0 | -0.028 | 0.046 | 0.07 | 0.046 | -0.202 |
| ILK (UniProt Q13418) | -0.444 (active) | 0.023 | -0.052 | 0.021 | 0.038 | 0.036 | 0.007 | 0 | -0.05 | 0.068 | 0.054 | 0.038 | -0.001 | 0.046 | 0.081 | -0.039 | -0.105 | -0.046 | -0.023 | -0.153 |
| LARP7 isoform 3 (UniProt Q4G0J3) | -0.258 (active) | 0.071 | 0.082 | -0.019 | -0.007 | -0.165 | 0.001 | 0.042 | 0.082 | -0.041 | -0.001 | 0.022 | 0.068 | -0.077 | -0.013 | -0.065 | 0.071 | 0.088 | 0.012 | -0.007 |
| MAPK8 isoform 3 (UniProt P45983) | 0.025 | 0.064 | 0.018 | -0.08 | 0.007 | 0.234 | -0.026 | 0.035 | -0.045 | 0.287 | 0.003 | -0.08 | 0.092 | -0.096 | 0.018 | 0.254 | -0.127 | 0.096 | -0.019 | -0.008 |
| KIAA1324L (UniProt A8MWY0) | -0.03 | 0.091 | -0.09 | 0.07 | -0.013 | 0.028 | 0.109 | 0.049 | -0.026 | 0.005 | 0.081 | -0.125 | 0.06 | 0.062 | -0.027 | 0.076 | -0.036 | -0.057 | 0.051 | -0.124 |
| KDM3B (UniProt Q7LBC6) | 0.01 | 0.001 | 0.033 | -0.026 | 0.021 | 0.065 | 0.008 | -0.029 | -0.014 | 0.012 | 0.045 | 0.001 | 0.086 | -0.044 | 0.015 | -0.045 | 0.06 | 0.012 | -0.077 | 0.015 |
| KIF21A isoform 4 (UniProt Q7Z4S6) | 0.014 | 0.028 | 0.051 | 0.07 | 0.051 | 0.163 | -0.028 | -0.126 | 0.001 | 0.037 | 0.092 | -0.039 | 0.027 | 0.207 | 0.055 | -0.001 | 0.021 | 0.044 | 0.047 | -0.153 |
| LRBA, A0A494BZW2 | 0.006 | -0.136 | -0.127 | -0.207 | 0.001 | 0.453 | -0.026 | 0.046 | -0.097 | 0.095 | 0.013 | -0.053 | 0.114 | 0.104 | -0.057 | 0.041 | -0.055 | -0.004 | 0.036 | -0.182 |
| KIF13A (UniProt Q9H1H9) | 0.003 | 0.01 | -0.057 | -0.022 | -0.022 | 0.037 | 0.194 | 0.139 | -0.012 | -0.097 | 0.018 | 0.058 | 0.112 | 0.072 | 0.034 | -0.384 (active) | 0.065 | -0.009 | -0.011 | -0.003 |
| KHDRBS1 (UniProt Q07666) | 0.06 | 0.041 | -0.012 | 0.002 | 0.014 | 0.129 | 0.026 | 0.008 | -0.072 | -0.072 | -0.091 | -0.02 | -0.06 | -0.019 | -0.017 | 0.07 | -0.015 | 0.038 | -0.027 | 0.011 |
| LARP4B (UniProt Q92615) | 0.035 | 0.056 | 0.004 | 0.053 | -0.054 | -0.108 | 0.011 | -0.06 | 0.081 | -0.009 | -0.066 | -0.1 | -0.121 | 0.104 | -0.029 | -0.029 | 0.037 | 0.065 | 0.048 | -0.132 |
| LDAH isoform 2 (UniProt Q9H6V9) | 0.06 | -0.137 | 0.057 | -0.185 | -0.041 | -0.517 (active) | 0.004 | 0.032 | -0.005 | 0.075 | 0.052 | -0.308 (active) | 0.064 | -0.035 | 0.001 | -0.001 | -0.047 | 0.204 | 0.019 | -0.438 (active) |
| LAMP2 (UniProt P13473) | -0.125 | -0.058 | -0.022 | -0.005 | -0.006 | -0.012 | 0.005 | 0.084 | -0.079 | 0.046 | 0.055 | 0.043 | 0.006 | -0.051 | 0.072 | -0.104 | 0.015 | -0.062 | -0.039 | -0.001 |
| IRF3 (UniProt Q14653) | -0.075 | -0.141 | 0.021 | -0.073 | -0.085 | -0.08 | 0.011 | 0.023 | -0.003 | 0.053 | -0.146 | 0.007 | 0.056 | -0.027 | 0.067 | -0.068 | 0.039 | 0.053 | -0.038 | 0.022 |
| KLC2 (UniProt Q9H0B6) | 0.06 | -0.038 | -0.028 | -0.065 | -0.047 | -0.133 | 0.017 | 0 | -0.005 | 0.083 | 0.012 | -0.131 | 0.008 | -0.007 | 0.059 | -0.079 | -0.004 | 0.047 | -0.002 | -0.062 |
| KIFBP (UniProt Q96EK5) | 0.058 | -0.095 | 0.074 | -0.09 | 0.106 | -0.028 | 0.01 | 0.01 | -0.049 | -0.071 | -0.036 | -0.025 | 0.079 | 0.08 | 0.007 | -0.051 | 0.065 | 0.085 | -0.053 | -0.139 |
